Experiment [1] is described as follows: antimalarial activity against Dd2 strain (AID 2302;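 active = growth inhibition above 50% at the single 2 µM test dose, taken to imply half-maximal potency below 2 µM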;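 note: 0% = DMSO untreated growth and 100% = chloroquine plus artemisinin killed control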). The note with it: P. falciparum Dd2 in RBCs, LDH growth readout, 72 h; at 2 µM; active compounds read high.
Experiment [2] is described as follows: HepG2 cytotoxicity, primary screen, cytotoxicity control for P. falciparum antimalarial project, cell-based, ATP luminescence (AID 2303;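 active = inhibition above 50%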;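 note: 0% = DMSO wells and 100% = digitonin-killed cells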). The note with it: HepG2 viability, 24-48 h, at 10 µM, active compounds read high.
Experiment [3] deals with L-lactate dehydrogenase (Plasmodium falciparum (isolate CDC / Honduras)) (UniProt Q27743). Description: PfLDH activity inhibition – cell lysate, 3D7 strain, counter-screen for P. falciparum growth inhibition project (AID 2304).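 Note: 0% = vehicle and 100% = reference inhibitor.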 The note with it: P. falciparum 3D7 crude extract, LDH APAD/NBT absorbance; at 2 µM; active compounds read high.
The nature of experiment [4]: inhibition of 3D7 malaria parasite growth – strain 3D7 (AID 2306).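 Note: 0% = DMSO wells and 100% = chloroquine plus artemisinin control wells.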 Particulars: P. falciparum 3D7 erythrocytic growth, LDH absorbance, 72 h; at 2 µM; active compounds read high.
Experiment [5] addresses Calcium-dependent protein kinase 1 (Plasmodium falciparum (isolate 3D7)) (UniProt P62344). Description: PfCDPK1 kinase inhibitors, biochemical, TCAMS library (AID 1159585; cut-off not given, nearly all actives have IC50 up to about 0.98 µM;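 note: inhibitors leave more ATP so luminescence rises with inhibition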). The note with it: recombinant PfCDPK1, Kinase-Glo ATP depletion luminescence.
For experiment [6], the target named is Plasmodium falciparum protein kinase 6 (PK6, PF3D7_1337100) (UniProt Q8IDW1). Description: PfPK6 kinase inhibitors, biochemical, TCAMS library (AID 1159586). Particulars: recombinant PfPK6, Kinase-Glo ATP depletion luminescence.
For experiment [7], the target named is Protein kinase 7 (PK7), Plasmodium falciparum 3D7 (PF3D7_0213400) (UniProt Q7YTF7). Nature of the experiment: inhibition of Plasmodium PK7 catalytic activity – biochemical, TCAMS antimalarial set, Kinase-Glo luminescence (AID 1159587). Particulars: recombinant PfPK7, Kinase-Glo ATP depletion luminescence.
For experiment [8], the target named is Calcium-dependent protein kinase 4 (Plasmodium falciparum (isolate 3D7)) (UniProt Q8IBS5). Nature of the experiment: PfCDPK4 kinase inhibitors, biochemical, TCAMS library (AID 1159588; cut-off not given, nearly all actives have IC50 up to about 0.91 µM). Particulars: recombinant PfCDPK4, Kinase-Glo ATP depletion luminescence.

Unmarked numbers belong to inactive results. For some of these results: Entries with a potency or affinity are not part of this list. Active and inactive are the calls of the source. Unless noted, the rule behind the calls is not given here.

Calcium-dependent protein kinase 4 (Plasmodium falciparum (isolate 3D7)), sequence (Q8IBS5 whole entry, looked up): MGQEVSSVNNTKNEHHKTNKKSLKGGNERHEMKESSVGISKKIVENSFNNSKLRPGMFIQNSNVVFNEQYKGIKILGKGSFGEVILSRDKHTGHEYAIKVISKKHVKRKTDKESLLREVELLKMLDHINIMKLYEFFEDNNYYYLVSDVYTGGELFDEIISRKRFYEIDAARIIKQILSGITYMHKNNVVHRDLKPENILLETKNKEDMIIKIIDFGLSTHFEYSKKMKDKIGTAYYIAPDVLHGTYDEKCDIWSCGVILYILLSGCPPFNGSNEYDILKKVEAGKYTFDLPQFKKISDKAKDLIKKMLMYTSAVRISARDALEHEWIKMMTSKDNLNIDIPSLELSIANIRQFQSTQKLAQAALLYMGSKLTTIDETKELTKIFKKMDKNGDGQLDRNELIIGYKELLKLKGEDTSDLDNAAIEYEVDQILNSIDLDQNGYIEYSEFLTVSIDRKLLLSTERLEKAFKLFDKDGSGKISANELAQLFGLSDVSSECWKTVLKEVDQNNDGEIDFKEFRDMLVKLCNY
Protein kinase 7 (PK7), Plasmodium falciparum 3D7 (PF3D7_0213400), sequence (Q7YTF7 1-343): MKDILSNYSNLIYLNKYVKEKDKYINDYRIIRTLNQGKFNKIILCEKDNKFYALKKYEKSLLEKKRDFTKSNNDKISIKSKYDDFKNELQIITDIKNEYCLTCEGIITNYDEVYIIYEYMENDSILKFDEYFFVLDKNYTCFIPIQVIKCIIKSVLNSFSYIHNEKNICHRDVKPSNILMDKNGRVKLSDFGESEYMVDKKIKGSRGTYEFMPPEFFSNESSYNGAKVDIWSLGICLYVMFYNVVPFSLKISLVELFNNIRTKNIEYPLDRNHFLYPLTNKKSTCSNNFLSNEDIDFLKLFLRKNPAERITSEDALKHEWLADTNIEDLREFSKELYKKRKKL
Calcium-dependent protein kinase 1 (Plasmodium falciparum (isolate 3D7)), sequence (P62344 whole entry, looked up): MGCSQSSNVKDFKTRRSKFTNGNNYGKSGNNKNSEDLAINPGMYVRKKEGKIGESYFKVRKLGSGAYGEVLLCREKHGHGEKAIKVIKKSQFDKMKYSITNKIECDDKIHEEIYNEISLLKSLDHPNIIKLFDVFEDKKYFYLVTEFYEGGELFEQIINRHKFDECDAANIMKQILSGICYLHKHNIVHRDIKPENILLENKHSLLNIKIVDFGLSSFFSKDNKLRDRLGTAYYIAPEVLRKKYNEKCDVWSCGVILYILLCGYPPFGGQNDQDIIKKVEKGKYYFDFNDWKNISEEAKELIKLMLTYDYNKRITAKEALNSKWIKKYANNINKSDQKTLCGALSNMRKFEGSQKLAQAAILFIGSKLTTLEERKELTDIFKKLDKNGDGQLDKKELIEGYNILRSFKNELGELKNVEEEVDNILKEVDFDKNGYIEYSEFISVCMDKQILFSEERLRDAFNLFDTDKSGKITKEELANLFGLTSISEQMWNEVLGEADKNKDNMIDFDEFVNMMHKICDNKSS
Plasmodium falciparum protein kinase 6 (PK6, PF3D7_1337100), sequence (Q8IDW1 1-305): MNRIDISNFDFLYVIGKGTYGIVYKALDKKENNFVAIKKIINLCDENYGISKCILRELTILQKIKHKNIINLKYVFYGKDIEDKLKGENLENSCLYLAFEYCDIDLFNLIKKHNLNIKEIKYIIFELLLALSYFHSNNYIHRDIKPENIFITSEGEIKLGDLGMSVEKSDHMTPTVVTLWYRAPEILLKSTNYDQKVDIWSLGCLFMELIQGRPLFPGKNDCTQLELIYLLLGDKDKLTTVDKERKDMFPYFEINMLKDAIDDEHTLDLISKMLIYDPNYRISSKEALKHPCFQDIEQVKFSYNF
L-lactate dehydrogenase (Plasmodium falciparum (isolate CDC / Honduras)), sequence (Q27743 whole entry, looked up): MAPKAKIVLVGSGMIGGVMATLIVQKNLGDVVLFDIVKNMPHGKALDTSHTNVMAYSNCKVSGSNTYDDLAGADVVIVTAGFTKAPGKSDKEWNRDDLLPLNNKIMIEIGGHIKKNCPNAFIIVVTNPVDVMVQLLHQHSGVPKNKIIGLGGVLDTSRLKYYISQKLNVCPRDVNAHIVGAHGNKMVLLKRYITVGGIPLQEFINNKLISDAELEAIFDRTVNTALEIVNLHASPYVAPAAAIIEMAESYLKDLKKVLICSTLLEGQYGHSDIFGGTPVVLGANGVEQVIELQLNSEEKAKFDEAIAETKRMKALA

Consider `C[C@H](Cc1ccc(OCCCOc2ccc(C[C@@H](C)NC[C@H](O)c3cccc(Cl)c3)cc2)cc1)NC[C@H](O)c1cccc(Cl)c1`, for which the growth inhibition was 92% (active) in experiment [1] and 99% (active) in experiment [4]. Besides, the inhibition in experiment [2] was 99% (active); in experiment [3] it was 0%. Also, the result in experiment [5], in experiment [6], in experiment [7] and in experiment [8] was inactive.
As for `Cc1cc(C(F)(F)F)n2nc(C(=O)N(Cc3cncn3Cc3cccc(F)c3)CC3CC3)cc2n1`, the growth inhibition in experiment [1] was 92% (active); in experiment [4] it was 101% (active). The inhibition in experiment [2] is -2%; in experiment [3] it was 3%. In addition, the result in experiment [5], in experiment [6], in experiment [7] and in experiment [8] was inactive.
Consider `Clc1nc2ccccn2c1C=Cc1ccc2ccccc2n1`, for which the growth inhibition in experiment [1] is 75% (active); in experiment [4], 86% (active). Further, the figures for the inhibition in experiment [2] and in experiment [3] were -31% and -6%, respectively. The result in experiment [5], in experiment [6], in experiment [7] and in experiment [8] was inactive.
`Cc1nc2ccccn2c1C1(O)C(=O)Nc2c(Cl)cc(Cl)cc21` (stereo not given): the growth inhibition was 62% (active) in experiment [1] and 95% (active) in experiment [4]. The inhibition in experiment [2] is -11%; in experiment [3], -3%. Besides, the result in experiment [5], in experiment [6], in experiment [7] and in experiment [8] was inactive.
On to `O=C(Nc1cc(=O)[nH]c2nc(-c3ccccc3)nn12)C1CCCCC1`, for which the growth inhibition in experiment [1] was 89% (active); in experiment [4], 86% (active). In addition, the inhibition in experiment [2] is -9%; in experiment [3], -4%. In addition, the result in experiment [5], in experiment [6], in experiment [7] and in experiment [8] was inactive.
On to `O=C(/C=C/c1ccc(Cl)c(Cl)c1)N1CCN(C(=O)Nc2ccc(C(F)(F)F)cc2)CC1`, for which the results for the growth inhibition in experiment [1] and in experiment [4] were 101% (active) and 98% (active), respectively. For the same compound, the results for the inhibition in experiment [2] and in experiment [3] were 47% and 4%, respectively. Moreover, the result in experiment [5], in experiment [6], in experiment [7] and in experiment [8] was inactive.
Regarding `CCOC(=O)CCCc1cc(NC2CCN(C)CC2)nc(Nc2ccc(C)cc2)n1`, the growth inhibition in experiment [1] is 12%; in experiment [4] it was 90% (active). The inhibition in experiment [2] is 35%; in experiment [3] it was -2%. For the same compound, the result in experiment [5], in experiment [6], in experiment [7] and in experiment [8] was inactive.
Regarding `CCCCN(Cc1cc(Cl)c(OCC)c(OC)c1)c1ccc(C(O)(C(F)(F)F)C(F)(F)F)cc1`, the growth inhibition in experiment [1] is 97% (active); in experiment [4], 92% (active). For the same compound, the inhibition is 5% in experiment [2] and -6% in experiment [3]. For the same compound, the result in experiment [5], in experiment [6], in experiment [7] and in experiment [8] was inactive.
Regarding `Cc1cc(Nc2cc(Cl)cc(Cl)c2)nc(N)n1`, the growth inhibition in experiment [1] was 28%; in experiment [4], 94% (active). Moreover, the inhibition in experiment [2] was -12%; in experiment [3] it was 3%. Also, the outcome in experiment [5], in experiment [6], in experiment [7] and in experiment [8] was inactive.
Regarding `O=C(NCc1ccc(F)cc1)Nc1cccc(-c2ccc(-c3nc4ccc(F)cc4[nH]3)cc2)c1`, the growth inhibition in experiment [1] is 96% (active); in experiment [4], 101% (active). For the same compound, the inhibition was 7% in experiment [2] and -3% in experiment [3]. Further, the outcome in experiment [5], in experiment [6], in experiment [7] and in experiment [8] was inactive.
For the compound `Oc1cccc(CCNCCCCCCNCCc2ccc(Cl)cc2)c1`, the growth inhibition in experiment [1] is -3%; in experiment [4], 96% (active). Moreover, the inhibition was 23% in experiment [2] and -1% in experiment [3]. The result in experiment [5], in experiment [6], in experiment [7] and in experiment [8] was inactive.
Consider `CC(C)(NCc1ccc(OC(F)(F)F)cc1)c1nc(-c2ccc(Cl)c(O)c2)c(-c2ccncc2)[nH]1`, for which the values for the growth inhibition in experiment [1] and in experiment [4] were 32% and 94% (active), respectively. Further, the inhibition in experiment [2] is 65% (active); in experiment [3], -8%. Further, the outcome in experiment [5], in experiment [6], in experiment [7] and in experiment [8] was inactive.
On to `CC(C)NCc1ccc(-c2cccc(NC(=O)c3ccc(F)cc3)c2)cc1`, for which the growth inhibition in experiment [1] is 7%; in experiment [4] it was 91% (active). For the same compound, the values for the inhibition in experiment [2] and in experiment [3] were 28% and 6%, respectively. The outcome in experiment [5], in experiment [6], in experiment [7] and in experiment [8] was inactive.
For the compound `O=C(CCN(Cc1ccco1)c1nc(-c2ccc(F)cc2)nc2ccccc12)NC1CC1`, the growth inhibition in experiment [1] is 54% (active); in experiment [4], 94% (active). The values for the inhibition in experiment [2] and in experiment [3] were -12% and 4%, respectively. The result in experiment [5], in experiment [6], in experiment [7] and in experiment [8] was inactive.
With `CCOc1ccc(C(=O)Nc2ccc(-c3nc4ccccc4[nH]3)cc2)cc1[N+](=O)[O-]`, the results for the growth inhibition in experiment [1] and in experiment [4] were 70% (active) and 100% (active), respectively. Further, the inhibition is 22% in experiment [2] and 4% in experiment [3]. The outcome in experiment [5], in experiment [6], in experiment [7] and in experiment [8] was inactive.
`CCC(C)c1ccc(NC(=O)Nc2ccnc3ccccc23)cc1` (stereo not given): the growth inhibition in experiment [1] was 42%; in experiment [4] it was 98% (active). Further, the inhibition in experiment [2] is 27%; in experiment [3] it was -2%. For the same compound, the result in experiment [5], in experiment [6], in experiment [7] and in experiment [8] was inactive.
With `Cc1cc(CNCCCCCCNCc2ccc(-c3ccccc3)cc2)ccc1O`, the growth inhibition in experiment [1] was -2%; in experiment [4], 98% (active). Moreover, the values for the inhibition in experiment [2] and in experiment [3] were 90% (active) and -3%, respectively. Also, the result in experiment [5], in experiment [6], in experiment [7] and in experiment [8] was inactive.
Consider `O=S(=O)(NCCN1CCCC1)c1ccc(-c2ccc(CNCc3ccc(F)cc3)cc2)cc1`, for which the figures for the growth inhibition in experiment [1] and in experiment [4] were 44% and 94% (active), respectively. In addition, the inhibition in experiment [2] was 42%; in experiment [3], 4%. The result in experiment [5], in experiment [6], in experiment [7] and in experiment [8] was inactive.
`CCCCc1cc(NCC)nc(Nc2ccc(F)cc2)n1`: the growth inhibition was 56% (active) in experiment [1] and 98% (active) in experiment [4]. In addition, the figures for the inhibition in experiment [2] and in experiment [3] were 33% and -1%, respectively. The outcome in experiment [5], in experiment [6], in experiment [7] and in experiment [8] was inactive.
As for `CC(C)CCN1CCCN(Cc2cccc(NC(=O)c3ccc(Cl)c(Cl)c3)c2)CC1`, the growth inhibition in experiment [1] is 13%; in experiment [4] it was 92% (active). Further, the inhibition in experiment [2] was 35%; in experiment [3] it was -1%. The outcome in experiment [5], in experiment [6], in experiment [7] and in experiment [8] was inactive.

The values above are taken from PubChem BioAssay.
